Assay results as given in ChEMBL document CHEMBL4513147, “CO-ADD screening of Armstrong State University (GA, USA) compounds”.
In all, about 21,000 compounds went through this assay and fewer than 10 showed an effect of 50% or more. The list is a sample of the results. Results with a measured potency or affinity are listed apart.

system: Acinetobacter baumannii; settings: Concentration 32 ug.mL-1; ASSAY_TEST Inhibition of Bacterial Growth; detection method Absorption (OD600); MEDIA CAMHB; plate type 384well; NBS; CORNING #3640; time 18 hr

Row | Structure (SMILES) | Inhibition
1 | COc1ccc2c(c1)CCC(=Cc1cccnc1Br)C2=O | -2.26%
